Results reported in PubChem BioAssay AID720518 (National Center for Advancing Translational Sciences (NCATS), 2013).
Results filed as inconclusive are left out. Unmarked numbers belong to inactive results. Calls come from the whole dose curve.

Test: qHTS for Inhibitors of Cell Surface uPA Generation: Wild-type Protective Antigen (WT-PrAg) Counterscreen for Cherry-picked Compounds; note: 0% is about no effect
Conditions: cells, WT protective antigen toxicity counterscreen; series mostly up to 115 µM; activity (protection): at the top concentration

SMILES | activity (protection)
O=C(C1CCN(c2nnc(N3CCCC3=O)s2)CC1)N1CCN(c2cccc(C(F)(F)F)c2)CC1 | -1.97%
COc1ccc(CN2CCNC(=O)C2CC(=O)NCC2CCOCC2)cc1C (stereo not given) | -0.406%
CN1CCN(C2=Nc3ccccc3Oc3ccc(Cl)cc32)CC1 | -0.292%
COc1ccc(C2C(C(=O)c3ccc(C)o3)=C(O)C(=O)N2CC2CCCO2)cc1OC (stereo not given) | 0.734%
COc1cccc(C2CC(c3ccc(C)cc3)n3ncnc3N2)c1 (stereo not given) | 0.394%
O=C(COc1ccc(C(=S)N2CCOCC2)cc1)N1CCOCC1 | 0.626%
COCCOc1ccc(C(F)(F)F)cc1NC(=O)COC(=O)Cc1c[nH]c2ccccc12 | -0.946%
COc1cc(N/C(N)=N/c2nc(C)cc(C)n2)cc(OC)c1 | -2.15%
CC(=O)n1cc(/C=N/NC(=O)c2ccc([N+](=O)[O-])cc2)c2ccccc21 | -1.78%
CC(C)C(NC(=O)Cc1ccccc1)C(=O)N1CCN(c2cccc(Cl)c2)CC1 (stereo not given) | -2.55%
COc1cc(SC)ccc1C(=O)OCc1nc2ccsc2c(=O)[nH]1 | 0.671%
CCCc1nc2c(=O)n(C)c(=O)[nH]c2n1CCC | 0.862%
COc1cc(CN2CCN(S(=O)(=O)c3ccccc3)CC2)cc(OC)c1OC | -0.212%
COc1ccc(CN2CCN(Cc3ccc(C(F)(F)F)cc3)CC2)cc1 | -1.82%
CC(C)c1ccc(SCc2noc(C(=O)NCC3CCCO3)c2C(=O)O)cc1 (stereo not given) | 0.0703%
O=C(O)CCCC(=O)NCCCCc1ccccc1 | -0.427%
Cc1ccc(NC(=S)N2CCN(Cc3ccc4c(c3)OCO4)CC2)c(C)c1 | -2.43%
CC(=O)Nc1c2c(nn1-c1cccc(C)c1)CSC2 | 0.376%
CCOC(=O)C(CC)n1cnc2c(nnn2-c2ccccc2)c1=O (stereo not given) | 0.222%
Cc1nc(N2CCN(c3ccc(Cl)cc3)CC2)[nH]c(=O)c1C | 0.512%

SMILES | activity (protection)
CC1(C(=O)OCC(=O)Nc2ccc(Cl)cn2)CC1(Cl)Cl (stereo not given) | 5.25%
CCC(C)Nc1cc(C)nc2ncnn12 (stereo not given) | -0.604%
CC(C)CNC(=O)COC(=O)CCC(=O)c1cccs1 | -0.0024%
Cc1cnc(CNC(=O)CC2C(=O)NCCN2Cc2ccccc2C(F)(F)F)cn1 (stereo not given) | 0.0975%
Cc1ccc(S(=O)(=O)NC(=O)Nc2nccs2)cc1 | -1.79%
COc1ccc(C(=O)NCCCN2CCOCC2)cc1 | -0.755%
COc1ccccc1N1CCN(C(=O)CCC(=O)N2CCN(c3ccc(F)cc3)CC2)CC1 | -1.42%
CC(=O)Nc1sc(C)c(C)c1C(=O)OCC(=O)NC(C)c1ccccc1 (stereo not given) | 0.373%
COc1ccc(C(=O)CC(=O)C(=O)Nc2ccccc2)cc1 | -2.05%
CCCCN(CC(=O)Nc1cccc(S(=O)(=O)N2CCCC2)c1)Cc1nc2ccccc2c(=O)[nH]1 | -2.42%
O=C(Nn1cnnc1)c1ccc(Cl)c(Cl)c1 | -0.404%
CCN(C(=O)CSc1ncnc2sccc12)c1c(N)n(Cc2ccccc2)c(=O)[nH]c1=O | 0.582%
O=C(COC(=O)c1cccc([N+](=O)[O-])c1)NNC(=O)c1cccs1 | 0.0086%
O=[N+]([O-])c1ccc(-c2cn3c(n2)SCC3)cc1 | -1.19%
O=C(c1cc2cc([N+](=O)[O-])ccc2s1)N1CCOCC1 | -1.68%
CCOCCCn1c(SCC(=O)Nc2oc(C)c3c(C)n[nH]c(=O)c23)nc2ccccc2c1=O | -1.46%
COc1cc(CNCCc2ccccc2)cc(Br)c1OCC(=O)Nc1ccccc1C | -1.07%
O=C(C[C@H]1C[C@H](C(=O)N2CCOCC2)[C@@]2(CCC3CCCC3)c3[nH]c4cc(-c5ccco5)ccc4c3CCN2C1=O)NCc1cccc(C(F)(F)F)c1 | -0.785%
Cc1ccc(S(=O)(=O)N(C)c2ccc(OC(=O)c3ccc(=O)[nH]c3)cc2)cc1 | -0.512%
Cc1ccc2cc(C=O)c(Cl)nc2c1 | -0.682%
